High-throughput results from PubChem.
Sfp inh = qHTS Assay for Inhibitors of Bacillus subtilis Sfp phosphopantetheinyl transferase (PPTase); 310,000 compounds, 3.5% hits; 4'-phosphopantetheinyl transferase ffp (Bacillus subtilis), Q9F4F7; Potency, µM, actives largely listed as inhibitors; Biochemical Sfp PPTase activity, qHTS; AID 1490, 2009;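 further: the enzyme is Sfp with the accession as filed and its product quenches rhodamine fluorescence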
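After 15 min at room temperature with compound, 15 nM Sfp received 5 uM rhodamine-CoA plus 12.5 uM BHQ-2-ybbR (50 mM Hepes pH 7.6, 10 mM MgCl2). Rate came from the fluorescence difference over 30 min, ex 525/em 598 nm.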
Tau fibril ThT = qHTS for Inhibitors of Tau Fibril Formation, Thioflavin T Binding. Microtubule-associated protein tau (Homo sapiens), P10636. Potency, µM (series often up to 57.4 µM), hits mostly inhibitors. recombinant tau K18 P301L, heparin-induced fibrillization, ThT fluorescence. 270,000 compounds, 2.1% hits. AID 1460, 2008; further: nearly all actives have a fitted effect of over 55% in size
Target sequence (P10636 561-689 P618L limits assumed): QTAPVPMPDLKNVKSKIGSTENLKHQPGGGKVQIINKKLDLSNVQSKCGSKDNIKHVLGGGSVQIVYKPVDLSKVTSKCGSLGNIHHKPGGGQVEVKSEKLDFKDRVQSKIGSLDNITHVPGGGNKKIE
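Recombinant human tau K18 fragment […] carrying P301L, 15 uM unlabeled plus 0.24 uM Alexa 594-labeled, was fibrillized with 20 uM heparin in 100 mM sodium acetate pH 7 for 6 hr at 37 C; 30 uM ThT fluorescence read after 1 hr.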
PLK1 PBD block = qHTS for Inhibitors of PLK1-PDB (polo-like kinase 1 - polo-box domain): Primary Screen. Potency, µM, usual class: inhibitors. Plk1 PBD binding of FITC phosphopeptide, fluorescence polarization. Serine/threonine-protein kinase PLK1 (Homo sapiens), P53350. 360,000 compounds, 2.8% hits; further: series mostly up to about 57 µM; nearly all actives have a fitted effect of over 65% in size
VDR inh = Inhibitors of the vitamin D receptor (VDR): qHTS; 400,000 compounds, 0.93% hits; Potency, µM, hits mostly inhibitors; Vitamin D3 receptor (Homo sapiens), P11473; VDR-SRC2-3 peptide fluorescence polarization, 2 h
Target sequence (P11473 whole entry, looked up): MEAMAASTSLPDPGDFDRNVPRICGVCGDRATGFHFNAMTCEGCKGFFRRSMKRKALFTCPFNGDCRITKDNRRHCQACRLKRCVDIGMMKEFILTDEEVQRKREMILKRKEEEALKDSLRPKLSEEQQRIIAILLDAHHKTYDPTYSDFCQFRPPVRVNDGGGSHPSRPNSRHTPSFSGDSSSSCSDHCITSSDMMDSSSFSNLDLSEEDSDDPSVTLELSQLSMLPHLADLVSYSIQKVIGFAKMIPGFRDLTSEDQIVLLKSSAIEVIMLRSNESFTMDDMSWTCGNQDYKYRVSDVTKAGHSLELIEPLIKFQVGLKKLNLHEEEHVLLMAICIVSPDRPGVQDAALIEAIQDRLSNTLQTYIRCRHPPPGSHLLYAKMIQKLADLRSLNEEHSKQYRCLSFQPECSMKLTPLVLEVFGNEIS
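Two reagent solutions held at 4 deg C in the dark were dispensed, compounds pinned at 23 nl, and the mixture incubated 2 h at room temperature. Read-out: fluorescence polarization of VDR–SRC2-3 peptide binding.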
Tau fluor counter = Counterscreen qHTS for Inhibitors of Tau Fibril Formation, Fluorescence Polarization. tau K18 P301L Alexa594 fluorescence, heparin fibrillization. Potency, µM (titrated, usually from 57.7 µM). 280,000 compounds, 0.93% hits. AID 1463, 2008; further: nearly all actives have a fitted effect of over 55% in size
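Human tau K18 P301L (15 uM unlabeled, 0.24 uM Alexa 594-labeled) in 100 mM sodium acetate pH 7 with 20 uM heparin, 6 hr at 37 C. ThT 30 uM added, 1 hr ambient; Alexa 594 FP and total fluorescence read at 555/632 nm.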
Tau FP inhib = qHTS for Inhibitors of Tau Fibril Formation, Fluorescence Polarization; 280,000 compounds, 0.39% hits; AID 1468, 2008; Microtubule-associated protein tau (Homo sapiens), P10636; Potency, µM (doses to about 57.7 µM), most hits filed as inhibitors; K18 P301L tau heparin fibrillization, Alexa594 FP, 6 h; further: nearly all actives have a fitted effect of over 55% in size
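Heparin (20 uM) drove fibril formation of recombinant tau K18 P301L, 15 uM unlabeled with 0.24 uM Alexa 594 label, for 6 hr at 37 C in 100 mM sodium acetate pH 7. Fluorescence polarization (555/632 nm) read 1 hr after 30 uM ThT.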
A number is an active result; i = inactive; ? = inconclusive; nt = no result given; [ ] = remark or other dose. Most compounds without a hit are left out; they make up all but 6% or so of the library. The call rests on the fitted dose curve; in most records, active means well fitted curve in the direction sought with a large enough effect; inconclusive means small, poorly fitted or top-dose-only effect, or another doubt; inactive means no such curve, though single readings can be large; an effect the other way counts as inactive or inconclusive.

SMILES	Sfp inh	Tau fibril ThT	PLK1 PBD block	VDR inh	Tau fluor counter	Tau FP inhib
COc1cc2[nH]c(=S)n(Cc3ccc(C)cc3)c(=O)c2cc1OC	56.2µM	?	i	i	i	?
O=C(NC(=S)Nc1ccc(S(=O)(=O)Nc2ncccn2)cc1)c1ccc(Br)cc1	?	i	11µM	i	i	i
c1ccc2c(c1)N1CCCN=C1N2CCN1CCCCC1	i	i	27µM	i	i	i
O=S1(=O)c2ccccc2OC(COCc2ccccc2)CN1Cc1ccccc1 (stereo not drawn)	nt	nt	i	i	nt	nt
C=CCN1CCN(C(c2ccc(OC)c(OC)c2)c2nnnn2C(C)(C)C)CC1 (stereo not drawn)	79.4µM	i	i	i	i	i
COC(=O)c1ccc(C(NC(=O)OCc2ccccc2)/C(=C/[C@@H](C)C(=O)Nc2ccc(OC)cc2)c2cccnc2)cc1 (stereo partly drawn)	i	i	nt	nt	i	i
Cc1ccc(-c2nc3sc(CCNC(=O)c4ccc(F)c(F)c4)c(C)n3n2)cc1	nt	i	nt	i	i	?
CC(=O)N(CCCN1CCOCC1)Cc1ccncc1	i	i	30µM	i	i	i
Cc1ccc2c(c1)c1ncnc(N3CCOCC3)c1n2C	i	i	i	i	i	i
N#CCCN(C(=O)CSc1ccc2c(c1)OCCO2)c1ccccc1	i	?	19µM	i	i	?
COc1ccc(C2CC(=O)c3c([nH]c(C(=O)OC4CCCCCC4)c3C)C2)cc1OC (stereo not drawn)	nt	i	nt	i	i	i
CN(C)c1ccc(S(=O)(=O)NCC(=O)OCC(=O)Nc2cc(Cl)cc(Cl)c2)cc1[N+](=O)[O-]	i	28µM	i	?	?	?
COc1ccc(N(Cc2cc(=O)[nH]c3ccccc23)C(=O)c2ccco2)cc1	56µM	i	i	i	i	i
CC(=O)Nc1ccc2c(c1)C(C)(C)C(C)N2C (stereo not drawn)	i	?	i	45µM	28µM[fluorescent]	?
Cc1ccc(NC(=O)CSc2nnc(C)c(=O)n2N)cc1Cl	i	nt	i	i	nt	nt
COc1ccc(CN2CCN(C(=O)CC(C)C)CC2)c2ccccc12	?	i	i	i	i	i
COc1ccc(CCNC(=O)CC(=O)N/N=C\c2ccc(OCC(N)=O)cc2)cc1OC	nt	nt	i	nt	nt	nt
COCCOC(=O)c1c(C)n(S(=O)(=O)c2ccc(C)cc2)c2ccc(NS(=O)(=O)c3ccc(C)cc3)cc12	nt	i	nt	i	?	?
CC(/C=C1\SC(=S)N(CCC(=O)Nc2ccc(O)cc2)C1=O)=C\c1ccccc1	i	nt	i	i	nt	nt
c1ccc(CN2CCC(Nc3nc(-c4cccs4)nc4ccccc34)CC2)cc1	79µM	i	i	i	?	?
O=[N+]([O-])c1ccc(Cl)c(/C=N/n2c(COc3ccccc3)n[nH]c2=S)c1	?	?	24µM	?	i	i
S=C(NCCc1ccccc1)Nc1ccccn1	i	i	i	i	i	i
CC(C)NC(=O)NC(=O)COc1ncnc2sccc12	i	i	27µM	?	i	i
COC(=O)[C@@]1(Cc2ccc(OC)cc2)[C@H]2c3cc(C(=O)N(C)C)n(CCF)c3C[C@H]2CN1C(=O)c1ccccc1	i	i	nt	nt	i	i
COc1cccc(NC(=O)c2ccc3c(O)c(S(=O)(=O)c4ccccc4)c(=O)[nH]c3c2)c1	i	nt	24µM	?	nt	nt
SMILES	Sfp inh	Tau fibril ThT	PLK1 PBD block	VDR inh	Tau fluor counter	Tau FP inhib
CC(=O)Nc1sc2c(c1C(N)=O)CCCC2	i	i	i	i	i	i
O=C(CN1C(=O)c2cccc3cccc1c23)Nc1cccnc1	i	i	30µM	i	i	i
CC(C)(C)c1csc(NNC(=O)c2ccc(Cl)cc2)n1	44.7µM	nt	?	i	i	i
CCOc1ccccc1NC(=O)c1cc2cc(C)ccc2n1C	nt	?	nt	i	i	i
O=S(=O)(Nc1ncccn1)c1ccc(Cl)cc1	i	nt	i	i	nt	nt
COc1cccc(C(=O)NC(=S)Nc2ccc3c4c(cccc24)CC3)c1	i	?	i	i	?	i
CCN(CC)S(=O)(=O)c1nnc(NC(=O)c2ccc(Br)cc2)s1	nt	?	nt	i	i	i
N#Cc1c(Nc2ccccc2Cl)s[nH]c1=O	3.98µM	7.94µM	?	?	?	8.91µM
CCC(C)NCCOCCOc1ccc(Cl)c(C)c1C (stereo not drawn)	i	i	i	i	i	i
Cc1csc(NC(=O)CSc2sc3c(O)cc(=O)[nH]c3c2C#N)n1	?	nt	?	i	nt	nt
C[C@H](NC(=O)OCc1ccccc1)c1nnc([C@H](Cc2ccccc2)NC(=O)OC(C)(C)C)o1	i	i	i	i	i	i
COc1ccc(-c2csc(N3CCN(c4cc5c(cc4Cl)nc(-c4ccncc4)n5CCOCCO)CC3)n2)cc1	44.7µM	nt	26.7µM	i	nt	nt
COc1ccc2c(c1)c1c(c(=O)n(-c3ccc(OC)c(OC)c3)c(=O)n1Cc1ccccc1F)n2C	nt	i	nt	i	i	i
CC1CCN(C(=S)c2ccc3c(c2)OCO3)CC1	i	i	i	i	i	i
Cc1ccccc1-n1c(Cn2c(=O)sc3ccccc32)nnc1SCC(=O)NCC1CCCO1 (stereo not drawn)	i	i	21µM	i	i	i
c1ccc2c(-c3[nH]ncc3CNCCCn3ncc4ccccc43)cccc2c1	i	i	24µM	?	i	i
CCOc1ccc(OCC)c(NC(=O)C2CCN(S(=O)(=O)c3c(C)[nH]c(=O)[nH]c3=O)CC2)c1	i	i	16.8µM	i	i	i
CC(C)CNS(=O)(=O)c1ccc(CCC(=O)NCc2ccncc2)cc1	i	i	i	?	i	i
CCCNc1nc(N2CCOCC2)nc(N2CCOCC2)n1	i	i	i	i	i	i
COc1cc(OC)c(NC(=O)c2ccc3c(c2)N(Cc2ccc(C)cc2)CCS3)cc1Cl	nt	i	nt	i	?	i
COc1ccc(NS(=O)(=O)c2ccc3oc4ccccc4c3c2)cn1	56µM	i	i	i	?	i
O=C(CNC(=S)N(CCCN1CCOCC1)Cc1cccs1)NCCN1CCOCC1	i	i	i	i	i	i
CC(=O)C1=C(C)NC(SCC(=O)c2ccc(Cl)cc2Cl)=C(C#N)C1c1ccco1 (stereo not drawn)	44.7µM	?	i	i	?	i
COC(=O)C1=C(C)N(Cc2ccccc2)[C@]23O[C@](C(=O)OC)(C(=O)N2C1c1ccccc1)C(C(=O)OC)C3C(=O)OC (stereo partly drawn)	?	i[11.5 µM]	nt	nt	i[11.6 µM]	i[11.6 µM]
CCC(Cc1ccccc1)NC(=O)/C=C/c1ccco1 (stereo not drawn)	56µM	nt	i	i	nt	nt
